# Lmaj promast: Leishmania major promastigote growth inhibition, primary screen. inhibition, % at 10 µM. Leishmania major promastigotes, resazurin fluorescence viability. 200,000 tested, 9% active. AID 1063, 2008; in the data active = inhibition above about 50%;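 note: promastigotes grown with compound for 44 hours at 28 °C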
# Insulin prom inh: inhibitors of insulin promoter-driven GFP, primary screen, imaging, TRM-6 cells (human fetal islet line), eGFP reporter, cell count; reporter expression induced with tamoxifen; inhibition, % at 2 µM; 130,000 tested, 0.9% active; AID 1273, 2008;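 active = inhibition above the mean plus 3 SD, with well images judged a real hit on visual review, cut at about 60% in these data, passing the limit was not always enough; inconclusive = inhibition over the cutoff but images rejected on review; inactive = inhibition not above the cutoff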
# WT yeast gro inh: growth inhibition of WT strain, primary screen, mitochondrial fusion inhibitor project, WT and mutant strains, chemical genetic; mitochondrial fusion phenotypic screen; inhibition, % at 10 µM; 190,000 tested, 2.1% active; AID 1362, 2008; in the data active = inhibition above about 58%; tested in S. cerevisiae
# ROMK primary: ROMK potassium channel modulators, primary screen, cell-based, thallium flux, MLSMR library; ATP-sensitive inward rectifier potassium channel 1 (Homo sapiens), P48048; Tet-inducible ROMK, thallium flux fluorescence; actives lie on both sides; B-score at 10 µM; 130,000 tested, 2% active;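 active = signal ratio slope over the read window, or its plate-corrected B-score, at least 3 SD from the plate mean, either direction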;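 note: B-score of the F/F0 ratio slope over 7 to 12 s after thallium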
# Cl transport mod: KCC2 cotransporter modulators, thallium flux, primary screen, cell-based, HEK293 KCC2, FluoZin-2 fluorescence, MLSMR; 190,000 tested, 2.2% active; AID 1456, 2008; KCC2 cells, thallium flux FluoZin-2 fluorescence; B-score of Tl+ flux slope (higher = more flux/activation; lower = inhibition) at 10 µM; Solute carrier family 12 member 5 (Homo sapiens), Q9H2X9;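 active = thallium flux slope and its plate-corrected score both differing from the plate sample mean at a set confidence after two filtering rounds, in either direction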;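 note: slope of fluorescence scaled to starting intensity during 10 to 20 s after thallium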
# Target sequence (Q9H2X9 whole entry, looked up): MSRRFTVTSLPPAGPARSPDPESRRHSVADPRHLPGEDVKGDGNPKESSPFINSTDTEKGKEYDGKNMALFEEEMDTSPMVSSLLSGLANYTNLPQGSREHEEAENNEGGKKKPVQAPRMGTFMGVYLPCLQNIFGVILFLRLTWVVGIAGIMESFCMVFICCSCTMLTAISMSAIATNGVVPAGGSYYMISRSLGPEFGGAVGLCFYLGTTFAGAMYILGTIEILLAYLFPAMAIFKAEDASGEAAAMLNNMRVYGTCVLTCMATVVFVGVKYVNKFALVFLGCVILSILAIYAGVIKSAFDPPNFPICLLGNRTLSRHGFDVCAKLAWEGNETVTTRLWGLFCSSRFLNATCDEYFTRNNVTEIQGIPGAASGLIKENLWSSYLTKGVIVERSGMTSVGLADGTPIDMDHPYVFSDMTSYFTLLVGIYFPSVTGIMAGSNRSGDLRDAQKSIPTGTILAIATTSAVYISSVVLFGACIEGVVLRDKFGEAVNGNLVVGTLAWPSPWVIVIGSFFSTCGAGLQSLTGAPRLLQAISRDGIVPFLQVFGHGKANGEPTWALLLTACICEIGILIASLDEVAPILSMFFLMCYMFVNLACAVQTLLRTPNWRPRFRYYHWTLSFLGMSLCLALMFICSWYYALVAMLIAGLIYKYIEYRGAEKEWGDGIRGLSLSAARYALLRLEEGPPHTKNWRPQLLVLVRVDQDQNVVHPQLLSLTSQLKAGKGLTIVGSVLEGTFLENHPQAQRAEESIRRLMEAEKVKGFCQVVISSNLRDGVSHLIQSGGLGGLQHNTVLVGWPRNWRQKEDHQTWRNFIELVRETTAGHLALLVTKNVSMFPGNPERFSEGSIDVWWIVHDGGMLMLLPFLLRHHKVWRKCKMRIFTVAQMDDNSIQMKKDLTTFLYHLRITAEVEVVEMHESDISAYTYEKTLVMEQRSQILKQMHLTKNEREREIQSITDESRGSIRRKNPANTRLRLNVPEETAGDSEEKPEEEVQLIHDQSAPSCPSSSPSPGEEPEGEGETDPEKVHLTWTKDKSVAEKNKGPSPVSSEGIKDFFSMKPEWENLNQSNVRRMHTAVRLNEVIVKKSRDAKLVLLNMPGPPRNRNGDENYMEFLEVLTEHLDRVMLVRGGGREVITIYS
# Ins promoter up: insulin promoter activators in MIN6 cells, imaging, high-content screening, mouse beta cells | 190,000 tested, 0.3% active | AID 1625, 2009 | MIN6 insulin promoter-GFP reporter; stronger effect = higher value | z-score at 5 µM;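 active = z-score above 3 at 5 µM with at least 500 cells counted in the well; inconclusive = wells under 500 cells, flagged as cytotoxic or low count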
# KCC2 secondary: KCC2 modulators in sodium-free buffer, confirmation, cell-based, HEK293 KCC2, thallium flux, secondary assay; shares compounds with Cl transport mod; FluoZin2 fluorescence; stronger effect = higher value; normalised thallium flux (F/F0 slope) at 10 µM; 3,700 tested, 15% active;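 active = thallium flux slope above the same plate's solvent-only control mean plus 3 SD; inconclusive = the two replicate wells disagree; inactive = no significant difference from solvent-only control wells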
# KCC2 bumet counter: thallium flux persisting under bumetanide in KCC2 cells, confirmation, counter-screen for KCC2 modulator project, cell-based, HEK293 KCC2, FluoZin2, secondary assay 3; shares compounds with Cl transport mod; HEK293-KCC2 + bumetanide/ouabain; stronger effect = higher value; normalized thallium flux at 10 µM; 3,700 tested, 49% active; AID 1714, 2009;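 active = thallium entry rate above the same plate's blocked-transporter control wells by more than 3 SD; inconclusive = the two repeat wells disagree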;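 note: raw slope of fluorescence over initial fluorescence between 10 and 20 s after thallium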
# KCC2 secondary2: KCC2 modulators without ouabain present, confirmation, cell-based, HEK293 KCC2, thallium flux, FluoZin2, secondary assay 2; shares compounds with Cl transport mod; thallium flux FluoZin2 fluorescence; actives lie on both sides; F/F0 rise rate, 10–20 s post-thallium; normalized thallium flux at 10 µM; 3,700 tested, 23% active; AID 1715, 2009;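 active = thallium flux slope more than 3 SD above or below the plate's solvent-only control mean, mostly below; inconclusive = the two repeat wells disagreed; inactive = no significant shift from solvent-only controls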
# HEK counter1: thallium flux modulation in parental HEK cells, confirmation, counter-screen for KCC2 modulator project, cell-based, counterscreen 1; HEK293 parental cells, thallium flux FluoZin2, ouabain; baseline-ratio fluorescence slope, 10–20 s after thallium; shares compounds with Cl transport mod; thallium flux rate (normalised fluorescence) at 10 µM; AID 1716, 2009; 3,700 tested, 46% active;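 active = thallium flux rate significantly above the same plate's solvent-only control wells, beyond their mean plus 3 SD; inconclusive = the two replicate wells gave conflicting results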
# KCC2 ouabain: KCC2 inhibitors and activators, ouabain retest, confirmation, HEK-KCC2 cells; shares compounds with Cl transport mod; 3,700 tested, 48% active; HEK293-KCC2, thallium flux FluoZin2 fluorescence; bidirectional: low = inhibitor, high = activator; raw Tl+ flux slope (below DMSO = inhibition, above = activation) at 10 µM; AID 1717, 2009;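 active = thallium flux slope beyond 3 SD from same-plate DMSO control mean in most replicates, usually higher, sometimes lower; inconclusive = repeat tests gave conflicting results; inactive = no significant difference from controls in most replicates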;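 note: slope of initial-normalized fluorescence between seconds 10 and 20 after thallium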
# HEK293 Tl flux2: native HEK Tl+ uptake effects, second counter-screen – HEK cells, counterscreen 2, counter-screen for KCC2 modulator project, confirmation | shares compounds with Cl transport mod | HEK293 parental, thallium flux FluoZin-2 fluorescence slope | thallium flux slope at 10 µM | 3,700 tested, 33% active | AID 1718, 2009;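 active = thallium flux slope above the same plate's solvent-control mean plus 3 SD in both duplicate wells; inconclusive = duplicate wells that disagreed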;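 note: run without ouabain in cells lacking the KCC2 cotransporter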
# A number is an active result; - = inactive; ? = inconclusive; . = not tested or not shown. This is a sample that favours compounds with a hit; in the whole collection about 12% have one here.
SMILES,Lmaj promast,Insulin prom inh,WT yeast gro inh,ROMK primary,Cl transport mod,Ins promoter up,KCC2 secondary,KCC2 bumet counter,KCC2 secondary2,HEK counter1,KCC2 ouabain,HEK293 Tl flux2
O=C(CNC(=S)NC(=O)c1ccc(Br)o1)c1ccccc1,-,-,-,-,5.7,-,0.014,0.047,-,0.041,0.037,0.016
Cn1cc(/C=C2\SC(=O)NC2=S)c2ccccc21,-,.,-,.,21,-,0.013,0.028,-,0.018,0.034,?
COc1ccc(-c2nc(Cn3c(SCc4ccccc4F)nc4ccncc43)c(C)o2)cc1,-,.,-,.,-,-,.,.,.,.,.,.
COc1cccc(C(=O)NNC(=O)c2sccc2-n2cccc2)c1,-,.,-,-,5.9,.,-,0.012,-,0.012,-,0.014
Cc1n[nH]c(C)c1CCCCOc1ccccc1,-,-,-,-,-,-,.,.,.,.,.,.
CCC(Sc1ncnc2sc(C)c(C)c12)C(=O)OC (stereo not given),-,-,-,-,.,-,0.026,0.056,0.046,0.042,0.044,0.036
CCC(=O)N1CCN(c2ccccc2NC(=O)c2ccc(OC)c(Cl)c2)CC1,-,-,-,-,.,.,.,.,.,.,.,.
Cc1ccc(CNC(=O)C(=O)NCCC2=CCCCC2)cc1,-,-,-,-,-,-,.,.,.,.,.,.
Cc1ccc(S(=O)(=O)N(C)CC(=O)O/N=C(\N)c2cccc([N+](=O)[O-])c2)cc1,-,-,-,-,-,-,.,.,.,.,.,.
Cc1ccc(CNC(=O)c2ccc(N3CCCC3=O)cc2)cc1,-,-,-,.,-4.3,-,-,-,-,-,-,-
Cc1ccc2c(c1)c(C)cc[n+]2Cc1ccccc1,-,.,-,.,-,-,.,.,.,.,.,.
O=[N+]([O-])c1ccc2[nH]c(O)c(N=NC(=S)NCC3CCCO3)c2c1 (stereo not given),-,-,-,-,-,-,.,.,.,.,.,.
O=C(OCc1ccccn1)c1ccc(COc2ccccc2Cl)o1,-,-,-,.,-5.9,-,-,-,0.025,-,0.013,-
CCc1cccc2sc(NC(=O)c3ccc(N4C(=O)CCC4=O)cc3)nc12,-,-,-,-,-,-,.,.,.,.,.,.
CC1CC(=O)c2cnc(Nc3cccc(C(F)(F)F)c3)nc2C1 (stereo not given),-,-,-,.,-3,-,0.012,?,-,-,-,-
CCOc1ccc(OCC(=O)Nc2ccc(S(N)(=O)=O)cc2)cc1,-,-,-,-,-,-,.,.,.,.,.,.
COc1ccc(NC(=O)CC2SC(=NCc3ccccc3OC)NC2=O)cc1 (stereo not given),-,-,.,.,-,-,.,.,.,.,.,.
COc1cccc(-c2nc(CS(=O)(=O)CC(=O)NCc3ccccc3OC)c(C)o2)c1,-,.,-,.,-,-,.,.,.,.,.,.
O=C(/C=C/c1ccccc1)Nc1nnc(-c2ccco2)o1,65,-,-,-,2.8,-,-,0.0083,-,?,-,-
CC1CCCC(C)N1C(=O)COC(=O)c1ccc2c(c1)OCO2 (stereo not given),-,.,-,-,-,-,.,.,.,.,.,.
Cc1cccc(N=Nc2ccc(O)c3ncccc23)c1,100,-,65,-,15,?,-,0.034,-,0.033,0.049,0.012
CCOc1ccc(C2/C(=C(/O)c3ccc(F)cc3)C(=O)C(=O)N2CCCN(C)C)cc1 (stereo not given),-,-,-,-,-,-,.,.,.,.,.,.
COc1ccc(CCNC(=O)CCCN2C(=O)c3ccccc3C2=O)cc1,-,.,-,-,-,-,.,.,.,.,.,.
CCOC(=O)NC(=O)CSc1ccc(C)cc1C,-,.,-,-,2.9,-,-,-,-,?,-,-
Cc1sc2ncnc(SC(C)C#N)c2c1C (stereo not given),-,.,-,.,3.8,.,?,0.026,-,0.01,?,?
SMILES,Lmaj promast,Insulin prom inh,WT yeast gro inh,ROMK primary,Cl transport mod,Ins promoter up,KCC2 secondary,KCC2 bumet counter,KCC2 secondary2,HEK counter1,KCC2 ouabain,HEK293 Tl flux2
O=C(N/N=C/c1cc(Br)c(Br)s1)c1ccncc1,98,.,-,.,6.5,-,-,0.014,-,0.0097,?,-
CCCC(=O)Nc1nc(-c2ccc3c(c2)CCN3S(C)(=O)=O)cs1,-,-,-,.,6.22,.,-,-,-,?,-,-
COC(=O)c1ccc2c(=O)n(-c3ccccc3)c(=S)[nH]c2c1,-,.,-,-,10.6,-,-,0.0222,-,0.0205,0.0255,0.0226
Cc1cccc(OCCSc2nc3ncnc(N)c3[nH]2)c1,-,-,-,-,-,.,.,.,.,.,.,.
O=C1c2oc3ccccc3c(=O)c2C(c2cccc(F)c2)N1CCCO (stereo not given),-,.,-,-,6.7,-,-,?,-,?,-,-
Cn1cc(NC(=O)c2cc(NC(=O)c3cc(NC=O)cn3C)cn2C)cc1C(=O)NCCC(=N)N,.,.,.,.,-,-,.,.,.,.,.,.
CC(C)CNC(=O)c1cccc(Cn2cc(Cl)cn2)c1,-,.,-,-,-,-,.,.,.,.,.,.
O=C1c2cc([N+](=O)[O-])ccc2-c2ncccc21,.,.,.,.,-,-,.,.,.,.,.,.
CC(c1ccccc1)n1c(-c2cccs2)nc2c(c(=O)c3ccccc3n2C)c1=O (stereo not given),.,.,.,.,-3.6,-,-,-,-,0.0057,-,-
CC1CC(=O)c2cnc(Nc3ccccc3)nc2C1 (stereo not given),-,-,-,-,-,-,.,.,.,.,.,.
CCN(CC)CCNCc1cc(Br)ccc1OCC(=O)NCc1ccccc1,-,.,-,-,-,-,.,.,.,.,.,.
N=c1oc2ccccc2cc1-c1nc(-c2ccc(Cl)cc2)cs1,-,-,-,.,-,-,.,.,.,.,.,.
S=C(NCC1CC1)N/N=C/c1ccccc1Cl,.,.,.,.,10,-,?,0.024,-,0.01,?,-
